# Screens (PubChem)
# Shown are actives, neighbours in structure and some others; about 4% of the full set was active somewhere.
# TWEAK Fn14 block – TWEAK-Fn14 signaling inhibition. TWEAK-stimulated Fn14 reporter cells, luciferase luminescence, 8 h. inhibition, % at 10 µM. 360,000 compounds, 2% hits; in the data active means inhibition above about 50%
# HIF-2a block – HIF-2a inhibition; 786-0 RCC cells HIF-2a reporter, luciferase luminescence, overnight; inhibition, % at 18.8 µM; 360,000 compounds, 0.72% hits; AID 624352;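 active means inhibition of the luminescence signal of 40% or more relative to plate controls, in a single-dose primary screen at 18.75 µM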
# TROY NFkB inh – blocks TROY-dependent signaling in reporter cells | 360,000 compounds, 0.98% hits | inhibition, % at 10 µM | Q293 LMP1-TROYcd NF-kB luciferase reporter, 4 h | AID 1347056;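 active means compounds whose plate-normalised and pattern-corrected inhibition of the luciferase reporter signal at the single screening dose is 50% or more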
# CF NFkB inh – blocks PAF-induced NF-kB reporter in cystic fibrosis cells; KKLEB NF-kB-GFP reporter, GFP fluorescence overnight; 360,000 compounds, 0.86% hits; inhibition, % at 5 µM;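 active means at least 50% inhibition at 5 µM, scaled per plate between neutral and stimulator controls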;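 further: PAF is a Pseudomonas aeruginosa culture filtrate used as stimulus; plate controls were PAF-stimulated DMSO wells for no effect and unstimulated DMSO wells for full effect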
# Peg3 prom inh – reduces Peg3 promoter-driven luciferase expression in HeLa; HeLa PEG-Prom luciferase reporter, luminescence, overnight; inhibition, % at 20 µM; 360,000 compounds, 1.7% hits;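 active means inhibition of at least 50% at 20 µM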
# KKLEB cytotox – reduces viability of KKLEB cystic fibrosis airway cells; 360,000 compounds, 0.36% hits; KKLEB CF airway cells viability, ATPlite luminescence, overnight; active compounds read low; cells stimulated with P. aeruginosa culture filtrate; activity change (cytotoxicity), % at 5 µM; AID 602141;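 active means corrected activity change at or below -50% at 5 µM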
# * hit, by the source's call; . = no result given.
SMILES,TWEAK Fn14 block,HIF-2a block,TROY NFkB inh,CF NFkB inh,Peg3 prom inh,KKLEB cytotox
CCNc1ncnc2c1cnn2C1CCCO1 (stereo not given),0,-5,-5,-6,-5,-8
Cc1cccc2cc(/C=N/NC(=O)c3ccccc3O)c(Cl)nc12,15,-108,57*,49,-44,-35
CC12C=CC(=O)C=C1CCC1C2C(=O)CC2(C)C1CCC2(O)C(=O)CO (stereo not given),-13,5,-2,36,4,22
C[C@]12C=CC(=O)C=C1CC[C@H]1[C@@H]3C[C@@H](O)[C@](O)(C(=O)CO)[C@@]3(C)C[C@H](O)[C@@]12F,-7,23,-3,77*,-9,-16
CC1(C(=O)NCCCN2CCCC2=O)CCN1CCc1ccccc1 (stereo not given),6,5,-5,-1,8,11
CC(=O)Nc1ccc(S(=O)(=O)N2CCCN(c3nc(C)cc(C)c3C#N)CC2)cc1,-3,6,20,9,-1,0
CC(=O)c1ccc(Nc2nc(C(N)CC(C)C)cs2)cc1 (stereo not given),-14,9,9,11,4,0
CSc1ccccc1-c1nc(-c2ccncc2)no1,-10,-290,-42,-13,-273,2
Oc1ccc(Cl)cc1Sc1cc(Cl)ccc1O,73*,10,62*,63*,71*,10
O=C(Nc1nc2ccccc2[nH]1)c1ccc(Cl)cc1,69*,-54,28,-18,-77,-30
C[C@@H](C(=O)CC(=O)OC(C)(C)C)[C@@H](O)c1ccccc1,0,-31,-13,-14,4,12
Cn1nnnc1SC1CC(=O)N(c2ccccc2)C1=O (stereo not given),-12,15,3,1,14,-9
COc1ccc(-c2nn(-c3ccccc3)cc2/C=N/O)cc1,-6,-41,-29,10,3,6
Clc1ccccc1-c1nc(-c2ccccc2)n[nH]1,1,-226,-68,-8,-202,1
Cc1ccc(N2CC(O)CSC2=Nc2ccccc2)cc1 (stereo not given),-6,0,-3,20,-17,-16
CC(=O)c1c(C)[nH]c(C(=O)Nc2nc(-c3ccc(-c4ccccc4)cc3)cs2)c1C,98*,-73,19,78*,103*,-27
C=CCN1C(=O)c2ccc(C(=O)N(CCOC)c3c(N)n(CCCC)c(=O)[nH]c3=O)cc2C1=O,11,22,-6,-14,2,5
CC[C@@]1(C(=O)OC)N[C@H](CN(C)C(=O)NC(C)C)[C@@H]2C(=O)N(C)C(=O)[C@@H]21,2,3,-3,13,-7,-8
Clc1ccc(-n2ncc3c(NCc4cccnc4)ncnc32)cc1Cl,19,-266,51*,3,-336,-18
O=C(CN(c1ccccc1F)S(=O)(=O)c1ccccc1)Nc1ccc2c(c1)OCCO2,75*,-19,45,6,-4,-9
Fc1ccc(-[n+]2nc(Nc3ccccc3)sc2-c2c(Cl)cccc2Cl)cc1,24,-3,40,32,59*,-2
S=C(Nc1ccccc1)Nc1ccc2cn[nH]c2c1,8,-273,22,35,-288,-16
Cc1ccccc1OCCNc1cc(N2CC(C)NC(C)C2)ccc1[N+](=O)[O-] (stereo not given),-31,-16,-20,16,81*,-2
CC1CN(c2sc(S(C)(=O)=O)nc2S(=O)(=O)c2ccc(Cl)cc2)CC(C)O1 (stereo not given),57*,7,20,30,10,-5
Cc1cc(C)c(CN2CCN(C(=O)Cn3cnc(C(=O)Nc4ccc(C)c(C)c4)n3)CC2)c(C)c1,5,6,33,48,86*,-69*
COc1ccc(/C=C/CN2CCC(C(=O)NC(c3ccc(F)cc3)c3ccc4ccccc4n3)CC2)cc1 (stereo not given),-12,-25,23,10,102*,-18
Clc1ccc(-c2cccs2)nn1,8,1,1,-17,-18,-9
CCCOc1ccc(C(=O)N/N=C/c2c[nH]c3ccc(Br)cc23)cc1,8,14,-11,2,51*,2
